{"source": "PubChem BioAssay AID2546", "about": "(National Center for Advancing Translational Sciences (NCATS), 2010)", "note": "The whole screen tested about 310,000 compounds, of which about 11,000 (3.5%) were called active. Entries that show only a call come without a potency. Inconclusive results (about 8%) are left out. This is one part of a sample in which actives are shown more often than they occur. The call rests on the fitted dose curve; in most records, active means well fitted inhibition curve with a large enough effect; inconclusive means small, poorly fitted or top-dose-only effect, or effect the other way; inactive means flat fitted curve, though single readings scatter. Potency means the concentration at half of the fitted maximal effect.", "data": [{"assay": "VP16 counterscreen qHTS for inhibitors of ROR gamma transcriptional activity;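 further: Gal4-VP16 expression switched on by copper sulfate through the metallothionein promoter; nearly all actives have a fitted effect of over 50% in size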", "settings": "Drosophila S2 Gal4-VP16 UAS-luciferase, luminescence, 20 h; series mostly up to 53.6 µM", "values": [{"compound": "Cc1ccc(N2CCN(C(=O)c3cccs3)CC2)c(C)c1", "Potency": "inactive"}, {"compound": "O=C(COC(=O)c1cccs1)Nc1ccccc1Cl", "Potency": "inactive"}, {"compound": "COC(=O)CSc1nnc(NC(=O)CCc2ccccc2)s1", "Potency": "inactive"}, {"compound": "CC1CN(S(=O)(=O)c2ccc(C(=O)Nc3sccc3C(N)=O)cc2)CC(C)O1", "note": "(stereo not given)", "Potency": "inactive"}, {"compound": "COc1cc(NC(=O)c2ccccc2)c(OC)cc1NC(=O)Cc1ccccc1", "Potency": "inactive"}, {"compound": "CC(C)c1ccc(S(=O)(=O)NC2CCCC2)cc1", "Potency": "inactive"}, {"compound": "O=c1[nH]c2cccnc2n1-c1ccc([N+](=O)[O-])cc1", "Potency": "inactive"}, {"compound": "Cc1onc(-c2ccccc2)c1C(=O)N=C(N)c1ccc(Cl)cc1", "Potency": "inactive"}, {"compound": "C[C@H]1[C@H]2c3nc4ccccc4n3C[C@H]1ON2C1CCCCC1", "Potency": "inactive"}, {"compound": "O=C(N/N=C/c1ccc(OC(=O)c2ccccc2Cl)cc1)c1ccc(O)cc1", "Potency": "inactive"}, {"compound": "COc1ccc(C(=O)Nc2ccc(C3(C#N)CCCC3)cc2)cc1OC", "Potency": "inactive"}, {"compound": "FC(F)(F)c1nnc2c3ccccc3c(Cl)nn12", "Potency": "inactive"}, {"compound": "COc1ccccc1N(C)C(=O)c1cc(S(=O)(=O)N2CCc3ccccc32)cn1C", "Potency": "inactive"}, {"compound": "Cc1ccc(S(=O)(=O)Nc2nc(C)cc(N/N=C/c3ccc(O)cc3)n2)cc1", "Potency": "inactive"}, {"compound": "Cc1c(Cl)cccc1NC(=O)NCCCN1CCCC1=O", "Potency": "inactive"}, {"compound": "CCc1cccc(C)c1N1C(=O)CN(Cc2ccccc2)C1=S", "Potency": "inactive"}, {"compound": "CCOC(=O)c1cc2c(nc1NC(=S)Nc1ccccc1)CC(C)(CC)OC2", "note": "(stereo not given)", "Potency": "7.94 µM (active)"}, {"compound": "COc1ccccc1CCNS(=O)(=O)c1cc2c3c(c1)C(C)C(=O)N3CCC2", "note": "(stereo not given)", "Potency": "inactive"}, {"compound": "CCOc1ccccc1NC(=O)C12CC3CC(C1)CC(c1ccc(C)cc1)(C3)C2", "Potency": "inactive"}, {"compound": "O=C(CCCN1C(=O)/C(=C/c2ccco2)SC1=S)Nc1ccccc1", "Potency": "12.6 µM (active)"}, {"compound": "CCc1ccc(NC(=O)CS(=O)CC(=O)NCCCc2ccccc2)cc1", "note": "(stereo not given)", "Potency": "inactive"}, {"compound": "Cc1onc(-c2ccccc2)c1C(=O)Nc1ccccc1C#N", "Potency": "inactive"}, {"compound": "CCOC(=O)c1sc(NC(=O)c2cc(S(=O)(=O)N3CCOCC3)ccc2C)nc1C", "Potency": "inactive"}, {"compound": "Cc1ccc(NC(=O)c2cc(-c3ccccc3O)n[nH]2)cc1C", "Potency": "inactive"}, {"compound": "CCOC(=O)c1[nH]cnc1C(=O)Nc1ccccc1C", "Potency": "inactive"}, {"compound": "COc1ccc(C(=O)Nc2ccccc2C(=O)N/N=C/c2ccccc2OC)cc1", "Potency": "12.6 µM (active)"}, {"compound": "Cc1sc2ncn(CC(=O)NCCCC(=O)N(C)Cc3ccccc3)c(=O)c2c1C", "Potency": "inactive"}, {"compound": "Cc1ccc(Cn2c(C)c3cnn(CC(=O)NCc4ccccn4)c(=O)c3c2C)cc1", "Potency": "inactive"}, {"compound": "COc1cc2c(cc1OC)CN(C(=O)c1cc(S(=O)(=O)N3CCCCC3)ccc1Cl)CC2", "Potency": "inactive"}, {"compound": "O=C(N/N=C/c1c[nH]c2ccccc12)c1cc2ccccc2o1", "Potency": "inactive"}, {"compound": "COc1cccc(CNC(=O)Cn2c(=O)oc3cc(S(=O)(=O)N4CCCCC4)ccc32)c1", "Potency": "inactive"}, {"compound": "COc1cccc(C(=O)Nc2ccc(N3CCN(C(=O)c4ccco4)CC3)cc2)c1", "Potency": "inactive"}, {"compound": "O=S(=O)(NC1CCCCC1N1CCC(O)CC1)c1ccc(Cl)cc1", "note": "(stereo not given)", "Potency": "inactive"}, {"compound": "CCOc1ccc(/C=N/NC(N)=S)cc1", "Potency": "10 µM (active)"}, {"compound": "O=C1C2CCCN2C(=O)N1CCCCN1CCN(c2cccc(C(F)(F)F)c2)CC1", "note": "(stereo not given)", "Potency": "inactive"}, {"compound": "COc1ccc(Nc2ncnc3sc(C)cc23)cc1", "Potency": "inactive"}, {"compound": "CN(Cc1ccccc1)C(=O)C(=O)c1cn(CC(=O)N2CCCC2)c2ccccc12", "Potency": "inactive"}, {"compound": "O=C(CCc1ccccc1)NCc1cccnc1", "Potency": "inactive"}, {"compound": "CCn1c2ccccc2c2cc(NC(=O)CNC)ccc21", "Potency": "inactive"}, {"compound": "CCCOc1ccccc1C1CC(=O)Nc2cc3c(cc21)OCO3", "note": "(stereo not given)", "Potency": "14.1 µM (active)"}, {"compound": "C=CS(=O)c1sc(Cl)c(N2CCOCC2)c1[N+](=O)[O-]", "note": "(stereo not given)", "Potency": "3.98 µM (active)"}, {"compound": "CN1CCN(CCCNC(=O)c2ccc(/C=C3\\Oc4ccccc4N(Cc4ccc(Cl)cc4)C3=O)cc2)CC1", "Potency": "11.2 µM (active)"}, {"compound": "CCOC(=O)c1c(-c2ccccc2)csc1NC(=S)NC(=O)c1ccccc1", "Potency": "6.31 µM (active)"}, {"compound": "CN(Cc1ccc(F)cc1Cl)S(=O)(=O)c1cccs1", "Potency": "inactive"}, {"compound": "CC1(C)Cc2c(sc(NC(=O)C(=O)N3CCOCC3)c2C#N)CO1", "Potency": "inactive"}, {"compound": "CCOC(=O)C(C)Sc1nc2ccccc2c(=O)n1CC1CCCCC1", "note": "(stereo not given)", "Potency": "inactive"}, {"compound": "CCn1c(C(C)C)n[nH]c1=S", "Potency": "inactive"}, {"compound": "N#Cc1ccccc1S(=O)(=O)N1CCN(C(=O)c2cc(-c3ccccc3)nn2-c2ccccc2)CC1", "Potency": "inactive"}, {"compound": "Cc1ccc(C)c(OCc2cc(C(=O)N3CCN(c4cnccn4)CC3)no2)c1", "Potency": "inactive"}, {"compound": "CC1=CC(C)(C)Nc2ccc(OC(=O)C(Cc3ccccc3)N3C(=O)C4CCCCC4C3=O)cc21", "note": "(stereo not given)", "Potency": "inactive"}, {"compound": "O=C(Nc1ccc2c(c1)nc1n2CCCCC1)c1cc(S(=O)(=O)N2CCOCC2)ccc1Cl", "Potency": "12.6 µM (active)"}, {"compound": "COc1cc(/C=C/C(=O)O)cc(S(=O)(=O)Nc2ccccc2C(=O)NCCc2ccccc2)c1OC", "Potency": "inactive"}, {"compound": "Cc1cccc(NC(=S)NCCN(C2CCCCC2)C2CCCC2)c1", "Potency": "inactive"}, {"compound": "CCC(=C/c1sc2ccc3ccccc3c2[n+]1C)/C=C1\\Sc2ccc3ccccc3c2N1C", "Potency": "1 µM (active)"}, {"compound": "COc1ccc(NC(=O)c2cccc3c2C(=O)N(CC2CCCO2)C3)cc1OC", "note": "(stereo not given)", "Potency": "inactive"}, {"compound": "NS(=O)(=O)c1ccc(CCNS(=O)(=O)c2cccc3cccnc23)cc1", "Potency": "inactive"}, {"compound": "CC1=C(C(N)=O)C(c2ccc(Br)cc2)n2ncnc2N1", "note": "(stereo not given)", "Potency": "inactive"}, {"compound": "CCCc1cc(C(=O)Nc2ccc(Cl)cn2)cs1", "Potency": "inactive"}, {"compound": "COc1ccc(C(C(=O)NC2CCCC2)N(CCCO)C(=O)Cn2nnc(-c3ccc(C)o3)n2)cc1", "note": "(stereo not given)", "Potency": "inactive"}, {"compound": "Cc1c(Cl)c([N+](=O)[O-])nn1CCCC(=O)Nc1cc(Cl)ccc1Cl", "Potency": "inactive"}, {"compound": "Cc1ccccc1NC(=O)CSc1ccc2nnc(-c3ccccn3)n2n1", "Potency": "inactive"}, {"compound": "O=C(COc1nsnc1N1CCOCC1)Nc1ccccc1Cl", "Potency": "inactive"}, {"compound": "O=C(Cc1ccccc1)NC(=S)Nc1ccc(N2CCCCC2)cc1", "Potency": "3.55 µM (active)"}, {"compound": "Cc1ccc(C(=O)c2coc3ccc(O)c(CN(C)C)c23)cc1", "Potency": "inactive"}, {"compound": "CCc1ccc(-c2cc3c(=O)n(CC(=O)NCCCN4CCN(Cc5ccccc5)CC4)nc(C)n3n2)cc1", "Potency": "inactive"}, {"compound": "CCN(Cc1ccncc1)C(=O)CCc1ccccc1", "Potency": "inactive"}, {"compound": "COc1ccc(CC(=O)N2N=C(C)CC2(O)C(F)(F)F)cc1", "note": "(stereo not given)", "Potency": "8.91 µM (active)"}, {"compound": "Cc1nn(CC(=O)NCc2ccccn2)c(C)c1[N+](=O)[O-]", "Potency": "inactive"}, {"compound": "O=C(N/N=C/c1ccc(O)cc1)/C(=C/c1ccc([N+](=O)[O-])cc1)NC(=O)c1ccccc1", "Potency": "inactive"}, {"compound": "Brc1cc(/C=N/n2cnnc2)oc1Br", "Potency": "inactive"}, {"compound": "O=C(O)COc1ccc(/C=N/O)cc1Br", "Potency": "inactive"}, {"compound": "CC1CCCN(CCCNC(=O)CN2C(=O)COc3ccc(S(=O)(=O)N4CCOCC4)cc32)C1", "note": "(stereo not given)", "Potency": "inactive"}, {"compound": "Cc1cccc(OCC(=O)NCCCNC(=O)c2ccccn2)c1", "Potency": "inactive"}, {"compound": "COc1ccc(-c2nc(SCC(=O)N3CCCC3)n[nH]2)cc1", "Potency": "inactive"}, {"compound": "COc1ccc(C(=O)NC(=S)NNC(=O)CCc2ccccc2)cc1", "Potency": "15.8 µM (active)"}, {"compound": "Cc1ccc(C(C)C)c(OCCSc2nc3ccccc3n2CC(=O)O)c1", "Potency": "inactive"}, {"compound": "O=C1c2cccc3c([N+](=O)[O-])ccc(c23)C(=O)N1CC1CCCO1", "note": "(stereo not given)", "Potency": "5.62 µM (active)"}, {"compound": "CC(=O)Nc1ccc(S(=O)(=O)Oc2ccc(/C=N/N=C3/NC(=O)C(CC(=O)O)S3)cc2)cc1", "note": "(stereo not given)", "Potency": "inactive"}, {"compound": "CCCNC(=O)CCc1c(C)nc2c(c(C)nn2-c2ccc(C)cc2)c1C", "Potency": "inactive"}, {"compound": "CC(C)c1ccc(NC2CCCN(C(=O)c3ccncc3)C2)cc1", "note": "(stereo not given)", "Potency": "1.58 µM (active)"}, {"compound": "Cc1nc2sccn2c(=O)c1S(=O)(=O)NCCc1ccccc1", "Potency": "inactive"}, {"compound": "O=C(Nc1ccc(C(=O)N2CCCCC2)cc1)c1cccc([N+](=O)[O-])c1", "Potency": "inactive"}, {"compound": "Cc1cc(C)nc(N/N=C/c2ccncc2)n1", "Potency": "inactive"}, {"compound": "O=C1c2ccccc2C(=O)N1CCOc1ccc(F)cc1", "Potency": "inactive"}, {"compound": "COc1ccc(CSc2nnnn2-c2ccc(O)cc2)cc1F", "Potency": "inactive"}, {"compound": "COc1ccc(-c2cc(=O)oc3cc(OC(C)C(=O)Nc4ccc(CN5CCOCC5)cc4)ccc23)cc1", "note": "(stereo not given)", "Potency": "inactive"}, {"compound": "CCOC(=O)/C(=C\\c1ccc([N+](=O)[O-])cc1)C(=O)c1cc(C(C)=O)c(Nc2ccccc2)s1", "Potency": "5.62 µM (active)"}, {"compound": "COc1ccc(CCNC(=O)C(=O)NCC2OCCN2S(=O)(=O)c2ccc(F)cc2)cc1OC", "note": "(stereo not given)", "Potency": "inactive"}, {"compound": "C/C(=N\\Nc1ncc(Cl)cc1Cl)c1ccc(S(=O)(=O)NCc2ccco2)cc1", "Potency": "3.16 µM (active)"}, {"compound": "Cc1c(C(=O)N2CCCc3ccccc32)oc2ccccc12", "Potency": "inactive"}, {"compound": "COc1cccc(-c2cc(C(=O)N/N=C/c3ccc(OC)c(COC(C)=O)c3)c3ccccc3n2)c1", "Potency": "inactive"}, {"compound": "Cc1ccc(NS(=O)(=O)c2ccc3c(c2)oc(=O)n3C)c(C)c1", "Potency": "inactive"}, {"compound": "O=C(/C(=C/c1cccc(Cl)c1)c1nc2ccccc2[nH]1)c1ccccc1", "Potency": "12.6 µM (active)"}, {"compound": "CC(C)(C)c1ccc(SCCc2ccncc2)cc1", "Potency": "17.8 µM (active)"}, {"compound": "NC(N)=Nc1nc(-c2ccccc2)c2cc(Cl)ccc2n1", "Potency": "inactive"}, {"compound": "Cc1ccc(-n2[nH]c(C)c(/C=N/NC(=O)c3cccc([N+](=O)[O-])c3)c2=O)cc1C", "Potency": "0.891 µM (active)"}, {"compound": "CC(Oc1ccccc1[N+](=O)[O-])C(=O)N/N=C/c1ccoc1", "note": "(stereo not given)", "Potency": "inactive"}, {"compound": "CC1CN(C(=O)CCC(=O)NCCCN2CCC(Cc3ccccc3)CC2)c2cc(Cl)ccc2O1", "note": "(stereo not given)", "Potency": "inactive"}, {"compound": "O=C(Nc1cccc(NC(=O)c2ccc(Br)cc2)c1)c1ccccc1", "Potency": "inactive"}, {"compound": "O=C(CCCl)Nc1ccc(S(=O)(=O)NCc2ccco2)cc1", "Potency": "inactive"}, {"compound": "C=CCn1c(SCC(=O)NC)nnc1C12CC3CC(CC(C3)C1)C2", "Potency": "inactive"}, {"compound": "COC(=O)c1ccc(Nc2ncnc3sccc23)cc1", "Potency": "inactive"}, {"compound": "Cc1cccc(-n2c(C)cc(/C=N/NC(N)=S)c2C)c1", "Potency": "2.82 µM (active)"}, {"compound": "O=C(CSc1ncn[nH]1)Nc1nsc(-c2ccccc2)n1", "Potency": "inactive"}, {"compound": "CC1CC(C)CN(CCOc2cccc3ccccc23)C1", "note": "(stereo not given)", "Potency": "inactive"}]}]}
